The structures appear in SMILES notation. Records with an inconclusive call do not appear. Calls of active or inactive are those of the source. Unless noted, the call rests on the fitted dose curve.

Assay [1] can be described thus: Primary qHTS for small molecule stabilizers of the endoplasmic reticulum resident proteome: Secreted ER Calcium Modulated Protein (SERCaMP) assay (AID 1508630; active means well fitted curve in the direction sought with a large enough effect; an effect the other way counts as inactive or inconclusive; further: on the % scale 0 is the no-effect control and ±100 the full control effect). In short, it runs like this:
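GLuc-SERCaMP-expressing SH-SY5Y cells, pretreated 16 h with compound, are challenged with thapsigargin to empty ER calcium stores; after 4 h, coelenterazine is added directly to the medium and luminescence is imaged.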
For orientation: In qHTS, concentration-response curves come from the screen itself.

Assay [2] deals with Cytochrome P450 2D6 (Homo sapiens) (UniProt P10635). Briefly: Cytochrome P450 family 2 subfamily D member 6 (CYP2D6) small molecule antagonists: luciferase biochemical (cell-free) qHTS assay (AID 1645840; active means well fitted curve in the direction sought with a large enough effect in the repeat runs; an effect the other way counts as inactive or inconclusive; further: nearly all actives have a fitted effect of over 55% in size; further: potency means the concentration at half of the fitted maximal effect; on activity change, negative = inhibition: on the % scale 0 is the no-effect control and ±100 the full control effect). In outline:
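P450-Glo luminescent screen: recombinant CYP2D6 enzyme–proluciferin substrate mix preincubated with compound 10 min at room temperature, then NADPH regeneration added for 1 h at room temperature. Detection reagent added for 20 min; luciferin light read as relative luminescence units.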

In assay [3] the target is Cytochrome P450 2C9 (Homo sapiens) (UniProt P11712). Briefly: Cytochrome P450 family 2 subfamily C member 9 (CYP2C9) small molecule antagonists: luciferase biochemical (cell-free) qHTS assay (AID 1645842; active means well fitted curve in the direction sought with a large enough effect in the repeat runs; an effect the other way counts as inactive or inconclusive; further: nearly all actives have a fitted effect of over 55% in size; further: potency means the concentration at half of the fitted maximal effect; on activity change, negative = inhibition: on the % scale 0 is the no-effect control and ±100 the full control effect). In outline: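 Luminescence, after 20 min with luciferin detection reagent, reflected CYP2C9 turnover during a 1 h NADPH-driven reaction at 37C. Enzyme-substrate mix contained 0.4% bovine serum albumin and was preincubated with compound 10 min at room temperature.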
Chain of Cytochrome P450 2C9 (Homo sapiens) (P11712 whole entry, looked up): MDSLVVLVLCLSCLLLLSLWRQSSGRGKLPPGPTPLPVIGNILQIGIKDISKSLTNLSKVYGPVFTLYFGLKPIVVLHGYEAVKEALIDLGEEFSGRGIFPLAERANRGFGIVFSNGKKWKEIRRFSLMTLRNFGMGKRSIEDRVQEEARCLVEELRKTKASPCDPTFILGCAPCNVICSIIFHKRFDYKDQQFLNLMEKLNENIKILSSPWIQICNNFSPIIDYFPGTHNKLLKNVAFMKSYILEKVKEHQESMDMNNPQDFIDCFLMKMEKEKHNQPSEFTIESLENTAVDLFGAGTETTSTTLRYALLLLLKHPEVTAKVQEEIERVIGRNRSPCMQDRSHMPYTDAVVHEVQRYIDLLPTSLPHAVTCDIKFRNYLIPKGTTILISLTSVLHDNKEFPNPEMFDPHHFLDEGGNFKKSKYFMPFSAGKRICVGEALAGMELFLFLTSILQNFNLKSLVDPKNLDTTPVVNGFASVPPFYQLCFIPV

A short description of assay [4]: Cytotoxicity counterscreen for inhibitors of SARS-CoV-2 cell entry (AID 1645845). Further: nearly all actives have a fitted effect of over 50% in size. In short, it runs like this: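 HEK293-ACE2 cells (Expi293F stably expressing human ACE2) seeded overnight, then compound for 1 h plus 48 h at 37C. Viability as ATP content by luminescence; normalized to wells with cells and media-only wells.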
On the technique in general: A counterscreen serves to expose hits that act by an unwanted route or on another target.

Assay [5] in a line: Primary qHTS to identify inhibitors of SARS-CoV-2 cell entry (AID 1645846). Further: nearly all actives have a fitted effect of over 45% in size. As to conditions: activity change, negative = inhibition: at 57.1 µM (top of the series) unless noted. In short, it runs like this: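 Using luciferase-reporting pseudoviruses carrying Wuhan-Hu-1 spike, the screen tracks entry into stably ACE2-expressing cells over 48 hr. Activity is expressed relative to spike particles versus particles lacking any fusion protein.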

The nature of assay [6]: Confirmatory qHTS to identify inhibitors of SARS-CoV-2 cell entry (AID 1645844). Further: nearly all actives have a fitted effect of over 45% in size. Further: potency means the concentration at half of the fitted maximal effect. In short, it runs like this: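 HEK293-ACE2 cells were pretreated 1 h with compound, then infected with MLV-based pseudoparticles bearing C-terminally truncated Wuhan-Hu-1 spike for 48 h at 37C; luciferase luminescence normalized to spike PP and bald PP wells.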
Assay [7] has as its target Cytochrome P450 3A4 (Homo sapiens) (UniProt P08684). Briefly: Cytochrome P450 family 3 subfamily A member 4 (CYP3A4) small molecule antagonists: luciferase qHTS assay (AID 1645841; active means well fitted curve in the direction sought with a large enough effect in the repeat runs; an effect the other way counts as inactive or inconclusive; further: nearly all actives have a fitted effect of over 45% in size). In short, it runs like this: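 P450-Glo CYP3A4 enzyme with proluciferin substrate preincubated 10 min with compound at room temperature, then NADPH regeneration 1 h. Luciferin detection reagent added for 20 min; luminescence recorded. Ketoconazole positive control.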

A short description of assay [8]: VSVG counterscreen qHTS to identify inhibitors of SARS-CoV-2 cell entry (AID 1645847). Further: potency means the concentration at half of the fitted maximal effect; nearly all actives have a fitted effect of over 65% in size. In outline:
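Entry of VSV-G pseudotyped particles into human ACE2-expressing HEK293 cells was measured by luciferase luminescence 48 h after infection, with compound added 1 h beforehand.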

Assay [9] in a line: A High-Content qHTS Against Drug Library for the Identification of Small Molecules that Inhibit DYT1 Early Onset Primary Dystonia-Associated Cell Pathology (AID 1645839). In short, it runs like this:
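Flp-In T-REx 293 cells with tetracycline-inducible EGFP-delE hTOR1A (WT EGFP-hTOR1A as reference), 800 cells/well; compound added with tetracycline, 48 h at 37 C. Fixed, permeabilized cells imaged; %pathology (punctate TorsinA) primary, cell count counterscreen.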

Chain of Cytochrome P450 2D6 (Homo sapiens) (P10635 whole entry, looked up): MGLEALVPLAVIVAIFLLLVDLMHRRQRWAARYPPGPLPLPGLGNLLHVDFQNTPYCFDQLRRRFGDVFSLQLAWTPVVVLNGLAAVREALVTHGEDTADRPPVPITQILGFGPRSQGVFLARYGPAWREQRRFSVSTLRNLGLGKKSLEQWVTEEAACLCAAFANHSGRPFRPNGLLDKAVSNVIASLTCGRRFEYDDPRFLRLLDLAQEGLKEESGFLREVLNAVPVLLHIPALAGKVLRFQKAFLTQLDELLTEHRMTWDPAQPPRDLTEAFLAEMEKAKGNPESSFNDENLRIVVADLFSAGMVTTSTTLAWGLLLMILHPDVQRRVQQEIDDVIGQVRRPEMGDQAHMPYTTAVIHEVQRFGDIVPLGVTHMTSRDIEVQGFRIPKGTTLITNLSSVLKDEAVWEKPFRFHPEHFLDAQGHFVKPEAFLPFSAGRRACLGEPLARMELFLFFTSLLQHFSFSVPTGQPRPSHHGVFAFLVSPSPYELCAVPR
Chain of Cytochrome P450 3A4 (Homo sapiens) (P08684 whole entry, looked up): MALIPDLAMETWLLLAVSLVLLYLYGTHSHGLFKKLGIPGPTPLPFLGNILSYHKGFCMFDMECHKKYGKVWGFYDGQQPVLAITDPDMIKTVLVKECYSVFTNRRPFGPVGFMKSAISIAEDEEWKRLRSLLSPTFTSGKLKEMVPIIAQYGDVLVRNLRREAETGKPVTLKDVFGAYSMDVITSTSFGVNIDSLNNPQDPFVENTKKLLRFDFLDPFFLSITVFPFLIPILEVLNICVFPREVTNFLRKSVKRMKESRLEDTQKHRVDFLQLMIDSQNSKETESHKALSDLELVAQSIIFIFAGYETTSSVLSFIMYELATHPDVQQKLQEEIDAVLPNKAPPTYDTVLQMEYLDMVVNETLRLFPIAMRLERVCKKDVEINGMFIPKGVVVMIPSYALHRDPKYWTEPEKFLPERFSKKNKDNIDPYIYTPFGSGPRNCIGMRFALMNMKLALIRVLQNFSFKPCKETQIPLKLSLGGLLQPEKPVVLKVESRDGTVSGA

Consider `COCC1(CO)C(=O)C2CCN1CC2` (stereo unspecified), for which the Potency result in [1], in assay [2], in assay [3] and in [4] was “inactive” in each case. The activity change, negative = inhibition in assay [5] is -14.4%.
`Nc1ccc(Sc2ccc(N)cc2)cc1`: the Potency entry in [1] was “inactive”. In addition, the Potency in assay [2] was 24.5 µM (active); in [3], 0.92 µM (active).
Regarding `Cc1ccccc1-n1c(Cn2ncc3c(N)ncnc32)nc2cccc(C)c2c1=O`, the Potency result in assay [1] and in [2] was “inactive” in each case. Moreover, the figures for the Potency in assay [3] and in [6] were 13.5 µM (active) and 7.64 µM (active), respectively. In addition, the activity change, negative = inhibition in [5] is -50.6%.
Consider `CC(=O)Nc1ccc(OC[C@](C)(O)C(=O)Nc2ccc([N+](=O)[O-])c(C(F)(F)F)c2)cc1`, for which the Potency entry in assay [1] and in [4] was “inactive” in each case. The Potency in assay [3] is 9.52 µM (active). Also, in assay [5], the activity change, negative = inhibition stood at 0.0964%.
For `CC(C)N(CCNC(=O)CN1CCCC1=O)C(C)C`, the Potency result in [1], in [2] and in assay [3] was “inactive” in each case.
Consider `O=C(O)CNC(=O)c1c(O)c2ccccc2n(Cc2ccccc2)c1=O`, for which the Potency entry in assay [1], in [2], in [7] and in assay [4] was “inactive” throughout.
`CCOC(=O)Nc1ccc(NCc2ccc(F)cc2)cc1N`: the Potency entry in assay [1] and in assay [4] was “inactive” in each case. The figures for the Potency in assay [2] and in [3] were 19 µM (active) and 9.52 µM (active), respectively. Further, the activity change, negative = inhibition in assay [5] was determined as 2.18%.
On to `CC1=NN=C(c2ccc(N)cc2)c2cc3c(cc2C1)OCO3`, for which the Potency entry in assay [1] is “inactive”. Besides, the Potency in assay [2] is 19 µM (active); in [3] it was 7.56 µM (active).
As to `ClC1=C(Cl)[C@]2(Cl)[C@@H]3[C@@H]4C[C@@H]([C@H]5O[C@@H]45)[C@@H]3[C@@]1(Cl)C2(Cl)Cl`, the Potency entry in assay [1] and in assay [2] was “inactive” in each case.
Turning to `CC(=O)N(C)c1cccc(-c2ccnc3c(C(=O)c4cccs4)cnn23)c1`, the Potency entry in assay [1], in assay [2] and in assay [3] was “inactive” in each case.
Regarding `COc1ccc(C(=O)c2c(C)n(CCN3CCOCC3)c3cc(I)ccc23)cc1`, the Potency in assay [8] is 30.4 µM (active).
As for `O=c1[nH]c(-c2ccc(C(F)(F)F)cc2)nc2c1CSCC2`, the Potency is 9.61 µM (active) in [6] and 1.92 µM (active) in assay [8]. For the same molecule, the Potency result in assay [4] is “inactive”.
For `CC(C)[C@H](C(=O)Nc1ccc(C(=O)NO)cc1)c1ccccc1`, the Potency entry in [6] is “inactive”. Further, in assay [5], the activity change, negative = inhibition is -95.5%. In addition, in [8], the Potency is 30.4 µM (active).
The matching figures for `Cc1n[nH]c(C)c1Cc1sc2c(c1C(=O)N1C[C@H](O)CO1)c(=O)n(C)c(=O)n2CC(C)C`: 0.393 µM (active), -55.4% and 1.24 µM (active).
As to `Cc1ccc(Cl)c(O)c1`, the Potency entry in assay [9], in assay [2] and in assay [3] was “inactive” throughout.
Consider `COc1cc2nccc(Oc3ccc(NC(=O)C4(C(=O)Nc5ccc(F)cc5)CC4)cc3)c2cc1OC`, for which the Potency in [6] was 2.15 µM (active); in [8], 8.57 µM (active). The Potency entry in assay [4] is “inactive”.
As for `O=C(O)c1ccc2c(c1)nc(Nc1cccc(Cl)c1)c1ccncc12`, the Potency in assay [6] and in assay [8] was 2.15 µM (active) in each case.
In the case of `Cc1cc(Nc2nc(N[C@@H](C)c3ncc(F)cn3)ncc2Cl)n[nH]1`, the Potency in [6] was 2.71 µM (active); in assay [8], 6.81 µM (active). Also, the activity change, negative = inhibition in [5] was -52.3%.
On to `O=C(O)c1ccccn1`, for which the Potency result in assay [2] and in assay [3] was “inactive” each time. For the same molecule, the activity change, negative = inhibition in assay [5] was -3.73%.
For `CCCS(=O)(=O)Nc1ccc(F)c(C(=O)c2c[nH]c3ncc(-c4ccc(Cl)cc4)cc23)c1F`, the Potency in assay [6] is 0.0681 µM (active); in assay [8], 21.5 µM (active). Moreover, in [4], the Potency entry was “inactive”. Besides, in [5], the activity change, negative = inhibition is -8.78%.
Regarding `Cc1cccc(-c2[nH]c(C(C)(C)C)nc2-c2ccc3nccnc3c2)n1`, the Potency entry in assay [4] is “inactive”.

The record behind these values is PubChem BioAssay (NCATS).
